An excerpt weighted towards active compounds, which were near 10% of everything screened.
VP16 counter – counter-screen for ROR gamma inhibitors: Gal4-VP16 reporter. Drosophila S2 Gal4-VP16 UAS-luciferase, luminescence, 20 h. Potency, µM (top dose mostly 53.6 µM), for the others: top-dose activity, negative = inhibition, usual class: inhibitors. 310,000 compounds, 3.5% hits. AID 2546;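 also: Gal4-VP16 expression switched on by copper sulfate through the metallothionein promoter; % is scaled to controls: 0 for no effect and ±100 for the full control effect; nearly all actives have a fitted effect of over 50% in size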
RORgamma inh – inhibitors of mouse ROR gamma transcriptional activity. P51450. Drosophila S2 Gal4-RORgamma UAS-luciferase reporter, 20 h. Potency, µM (titrated, usually from 53.6 µM), for inactives: at the highest dose activity change, negative = inhibition, actives largely listed as inhibitors. 310,000 compounds, 5.4% hits. AID 2551; also: % is scaled to controls: 0 for no effect and ±100 for the full control effect; nearly all actives have a fitted effect of over 60% in size
Target sequence (P51450 whole entry, looked up, the tested form may be a part): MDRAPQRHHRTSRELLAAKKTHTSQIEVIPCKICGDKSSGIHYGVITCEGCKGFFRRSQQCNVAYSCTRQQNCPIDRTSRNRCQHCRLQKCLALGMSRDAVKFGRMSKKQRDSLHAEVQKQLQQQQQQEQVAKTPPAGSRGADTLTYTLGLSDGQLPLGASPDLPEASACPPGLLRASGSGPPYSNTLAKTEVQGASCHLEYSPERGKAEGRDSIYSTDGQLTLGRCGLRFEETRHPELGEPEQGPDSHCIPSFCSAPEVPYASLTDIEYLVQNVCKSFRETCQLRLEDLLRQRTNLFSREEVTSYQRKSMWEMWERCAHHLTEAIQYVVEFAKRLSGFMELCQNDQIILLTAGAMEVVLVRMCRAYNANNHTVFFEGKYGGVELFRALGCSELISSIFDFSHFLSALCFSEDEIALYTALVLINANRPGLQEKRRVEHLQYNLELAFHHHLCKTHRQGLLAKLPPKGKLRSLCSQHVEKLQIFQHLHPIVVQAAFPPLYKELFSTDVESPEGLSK
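Schneider cells (Drosophila), stable Gal4 DBD–ROR gamma + UAS-luc; 1 hr cmpd preincubation; Cu2+ induction 700 uM final; 20 hr ambient; luminescence.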
SW480 rerep – DNA re-replication induction in SW480 cells. 340,000 compounds, 1.8% hits. Potency, µM (series often up to 46.1 µM), for the others: top-dose re-replication activation, hits mostly activators. SW480 DNA re-replication, Hoechst DNA content imaging, 48 h. AID 624297; also: % of control where 0% means no effect; nearly all actives have a fitted effect of over 55% in size
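Cells (250 per well) received 23 nL compound or DMSO by pin tool and were kept 48 hr at 37 C, 5% CO2. Nuclei were then stained with Hoechst for 40 min and scanned for DNA content.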
KB-3-1 cytotox – kills parental KB-3-1 adenocarcinoma cells; KB-3-1 viability, CellTiter-Glo ATP luminescence, 72 h; Potency, µM (top dose mostly 46.1 µM), usual class: cytotoxic; 400,000 compounds, 1.4% hits; also: % is scaled to controls: 0 for no effect and ±100 for the full control effect; nearly all actives have a fitted effect of over 60% in size
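Cytotoxicity measured as CellTiter-Glo luminescence after 72 h at 37 C. Compound titrations were pinned onto drug-naive KB-3-1 parental adenocarcinoma cells grown in DMEM with 10% FBS, and normalized data fitted to concentration-response curves.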
KB-V1 MDR tox – KB-V1 MDR subline cytotoxicity. KB-V1 MDR cells viability, CellTiter-Glo, 72 h. Potency, µM (titrated, usually from 46.1 µM), hits mostly cytotoxic. 400,000 compounds, 3.4% hits; also: % is scaled to controls: 0 for no effect and ±100 for the full control effect; nearly all actives have a fitted effect of over 60% in size
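Luminescent ATP read-out (CellTiter-Glo, 10 min) measures survival of drug-selected KB-V1 MDR cells after 72 h, 37 degrees C compound exposure. Medium: phenol-red-free DMEM, 10% FBS. Values from fitted concentration-response curves.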
MCF10A rereplic – induces DNA re-replication in MCF 10a normal breast cells; MCF 10A DNA re-replication, Hoechst nuclear intensity, 48 h; 350,000 compounds, 2.9% hits; Potency, µM (top dose mostly 46.1 µM), for the others: at the top dose activity, positive = re-replication, hits mostly activators; also: % of control where 0% means no effect; nearly all actives have a fitted effect of over 50% in size
* = called active by the depositor; i = inactive; ? = inconclusive; · = no result given; ! = a repeat was not active; [ ] = another dose, or the depositor's remark. Calls follow the shape of the dose curve; as a rule, active = well fitted curve in the direction sought with a large enough effect; inconclusive = small, poorly fitted or top-dose-only effect, or another doubt; inactive = no such curve, though single readings can be large; an effect the other way counts as inactive or inconclusive. Potency is read from the fitted curve at half-maximal effect.

SMILES	VP16 counter	RORgamma inh	SW480 rerep	KB-3-1 cytotox	KB-V1 MDR tox	MCF10A rereplic
CCOC(=O)c1c(-c2ccc(-c3ccccc3)cc2)csc1NC(=O)CCN1CCOCC1	-3.9%	-14.8%	23.0%	?	i	8.2µM*
COCCCNC(=S)Nc1ccc(OC(F)F)cc1C	-9.7%	11.2µM*	-56.3%	i	i	-23.7%
O=C(NNC(=O)C12CC3CC(CC(C3)C1)C2)c1cnccn1	?	?	10.1%	i	?	-3.0%
N#CC1=C(N)N2C(=C(C#N)C1c1ccccc1)Sc1ccccc12 (stereo not drawn)	10.3%	-5.2%	·	·	·	·
CC(C)(C)c1ccc(-c2n[nH]c(=S)n2Cc2ccccc2)cc1	7.08µM*	2.24µM*	-6.9%	i	i	?
Fc1ccc(-c2csc(N3CCSCC3)n2)cc1	-2.9%	8.0%	0.9%	i	i	-54.1%
Cc1cccc(-n2ncc(C(=O)Nc3ccc4c(c3)OCO4)c2C2CCN(C(=O)OC(C)(C)C)CC2)c1	·	·	·	i	i	·
COc1ccc(-c2cc(-c3ccc(C)cc3)n[nH]2)c(O)c1	20µM*	2.51µM*	?	i	i	26.2%
CCC(=O)NC(C)c1cc(Cl)c2cccnc2c1O (stereo not drawn)	·	·	?	8.2µM*	i	?
O=C(NCc1ccco1)/C(=C/c1cccc(C(F)(F)F)c1)c1nc2ccccc2[nH]1	-4.0%	22.7%	?	?	20.6µM*	23.1µM*
COc1ccc(CCNCC(O)Cn2c3ccccc3c3ccccc32)cc1OC (stereo not drawn)	?	?	-2.0%	?	?	9.2µM*
O=c1[nH]c(NCc2ccco2)nnc1Cc1ccccc1Cl	-7.0%	8.8%	7.31µM*	5.8µM*	?	?
CCOc1ccccc1NC(=O)c1cc(-c2ccccn2)nc2ccccc12	·	·	?	18.4µM*	?	?
COC(=O)c1ccc(OCC2c3cc(OC)c(OC)cc3CCN2C(=O)c2ccco2)cc1 (stereo not drawn)	-3.4%	?	-7.0%	i	6.51µM*	?
COc1ccc(-c2c(-c3ccc4c(c3)OCO4)noc2-c2ccsc2)cn1	·	·	·	i	?	·
COCc1cc(C)nc2sc(C(=O)Nc3ccc(C(=O)OC)cc3)c(N)c12	-16.8%	?	-2.4%	i	i	?
CCOc1ccc(NC(=O)Cn2nc(SC)c(S(=O)(=O)c3ccccc3)c2N)cc1	·	·	·	i	i	·
Cc1ccc(C[C@@H](NS(=O)(=O)c2ccc(C(=O)O)cc2)C(=O)O)cc1	-0.9%	-12.4%	·	·	·	·
C/C=C(/CC[C@@H](C)[C@H]1CCC2C3=CC[C@H]4[C@H](C)[C@@H](O)CC[C@]4(C)C3CC[C@@]21C)C(C)C (stereo partly drawn)	-3.7%	-21.8%	·	·	·	·
Cc1ccc(C(=O)COC(=O)c2cccc(NC(=O)c3ccc([N+](=O)[O-])cc3[N+](=O)[O-])c2)cc1	-17.1%	15.3%	26.3%	?	18.4µM*	?
COc1ccc(S(=O)(=O)Nc2cc(C)c(O)cc2C(C)C)cc1	23.1%[0.365 µM]	?	-0.4%	i	i	15.4%
CCOC(=O)c1cccc(NC(=O)CCS(=O)(=O)c2ccc(Br)s2)c1	-3.9%	-2.4%	-2.0%	i	i	-0.3%
CC1(CCc2ccccc2)NC(=O)N(CC(=O)Nc2ccc(OC(F)F)cc2)C1=O (stereo not drawn)	·	·	1.2%	i	20.6µM*	3.6%
COc1ccc(CCn2c(=N)c(C(=O)NC3CCCC3)cc3c(=O)n4cccc(C)c4nc32)cc1	-0.3%	-16.0%	?	?	?	248.3%
C=CCn1c(SCc2c(C)noc2C)nc2sc3c(c2c1=O)CCCC3	6.1%	-21.6%	?	18.4µM*	23.1µM*	9.2µM*
SMILES	VP16 counter	RORgamma inh	SW480 rerep	KB-3-1 cytotox	KB-V1 MDR tox	MCF10A rereplic
CCn1c(-c2ccccc2SC)n[nH]c1=S	-11.0%	14.1µM*	25.3%	i	i	-41.5%
Cc1cccn2c(=O)c3cc(C(=O)NCc4ccco4)c(=N)n(C4CCCCC4)c3nc12	0.2%	-26.4%	16.4µM*	i	?	23.1µM*
C/C(=N/NC(=O)c1ccccn1)c1ccncc1	-12.1%	-24.2%	-5.0%	i	i	-9.7%
COc1ccc(-c2nnc(SCc3nnc(-c4ccccc4)o3)n2-c2ccccc2)cc1	0.4%	-1.0%	-7.5%	i	?	16.4%
CC1CC=CC2C1C(=O)N(Cc1ccccc1)C2c1ccc(C(F)(F)F)cc1 (stereo not drawn)	?	44.1%	·	·	·	·
CN(C)CCCN1c2ccccc2Sc2ccc3ccccc3c21	·	·	?	?	18.4µM*	?
CCC1(c2ccc(F)cc2)NC(=O)N(CC(=O)NC2CCCC(C)C2C)C1=O (stereo not drawn)	·	·	0.1%	i	16.4µM*	-1.8%
Cc1nnc(NC(=O)c2nc(S(=O)(=O)Cc3ccccc3)ncc2Cl)s1	12.6µM*	7.94µM*	1.4%	10.3µM*!	?	?
CCN(CC)S(=O)(=O)c1cccc(-c2n[nH]c(=S)n2/N=C/c2ccc(OC)cc2)c1	-10.0%	?	-1.7%	i	i	3.0%
CCCn1c(=N)n(CC(=O)C(C)(C)C)c2ccccc21	1.1%	?	0.6%	i	i	-3.5%
CCc1nc(SCC(=O)N2c3ccccc3Sc3ccccc32)c2ccccc2n1	-0.2%	-40.5%	8.1%	i	8.2µM*	4.9%
CSc1nnc(C(C)(C)C)c(=O)n1/N=C/c1ccccc1	7.4%	17.4%	-123.0%	i	i	-6.1%
COc1ccc(-c2cc(NC=O)c3ncc(-c4cnn(C)c4)n3c2)cc1	·	·	·	?	18.4µM*	·
Cc1ccc(C(=O)N/N=C\c2ccccn2)cn1	20.4%	-30.5%	-3.7%	i	i	0.3%
CC[C@@]1(O)C(=O)OCc2c1cc1n(c2=O)Cc2cc3c([N+](=O)[O-])cccc3nc2-1	0.631µM*	?	?	·	·	12.4%
CC1(C)CC(=O)C2=C(C1)NC1=C(C(=O)c3ccccc31)C2c1ccc(Cl)cc1 (stereo not drawn)	-15.0%	?	3.2%	?	14.6µM*	?
Cc1ccc(-n2ncc(C(=O)NCc3cccs3)c2C2CCN(C(=O)OC(C)(C)C)CC2)cc1C	·	·	·	i	i	·
COc1ccc(-c2cc(C(=O)Nc3cccc(O)c3)on2)cc1OC	·	·	·	i	i	·
COc1nc(C)ccc1-c1noc(-c2cccnc2)n1	-4.1%	14.1µM*	?	i	i	?
Cc1ccc(C)c(S(=O)(=O)ON2C(=O)c3ccccc3C2=O)c1	11.2µM*	?	?	?	i	5.8µM*
CCOC(=O)c1nc(S(C)(=O)=O)ncc1Cl	5.01µM*	3.98µM*	?	i	i	9.6%
